Several values for one entry are separate records, joined by “and”; a condition that tells them apart may be missing. Equal entries are not always repeated. About 83,000 compounds went through this panel and 20% of them were active in at least one assay; those are over-represented in the sample as a whole.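 Activity criterion: percent growth below 10, measured after cells in 96-well plates were exposed to a single compound concentration for 48 hours.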 Values without a mark were called inactive. Activity calls are given as the source filed them.

The assay concerns MDA-MB-468 breast. Nature of the assay: NCI-60 one-dose screen, 48 h (100 = growth as untreated, 0 = no growth, -100 = all killed). As to conditions: 10 µM unless noted.
With `COc1cc(C2C=C(C)N=C3SC=CN32)cc(OC)c1OC` (stereo not given), the growth is 97.5%.
`CCCCCCCCCCCCCCCCCC(=O)OCCCCCCC`: the growth is 114%.
Take `COc1cc(/C=C/C(=O)/C=C/c2cc3ccc(Cl)cc3[nH]c2=O)ccc1O`: the growth is 98.4%.
As to `O=C(O)c1ccc2c3c(ncnc13)-c1ccccc1C2=O`, the growth was 95.7%.
In the case of `[2H]c1cc2c(c([2H])c1F)/C(=C/c1[nH]c(C)c(C(=O)NCCN(CC)CC)c1C)C(=O)N2`, the growth is 118%.
The same measure for `C/C(=N\NC(=O)c1ccc(C(C)(C)C)cc1)c1ccc(O)cc1O`: -26.3% (active); for `COc1cc(/C=C2\CN(C(=O)OC(C)(C)C)C/C(=C\c3ccc(O)c(OC)c3)C2=O)ccc1O`: 99.9%; for `Cc1cc2nc(-c3c(N)ncc(C#N)c3-c3ccc(Cl)cc3)[nH]c2cc1C`: 66%.
Consider `CC(C)c1cc(C(=O)O)c(O)c(C(C)C)c1.CC(C)c1cc(C(=O)O)c(O)c(C(C)C)c1.[Mn]`, for which the growth is 120%.
In the case of `CCN1C2=C(SC(=S)C1=C1SC(C(=O)OC)=C(C(=O)OC)S1)SC(=Nc1ccc(OC)cc1)C2=O`, the growth was -78% (active).
As for `CC1=NN(c2cccc(Cl)c2)C(=O)/C1=C\C=C\c1ccccc1`, the growth was 9.96% (active).
Turning to `CCC(C)N(CCNc1cc(OC)cc2cccnc12)CC(C)C` (stereo not given), the growth was -52.5% (active).
On to `COc1cc(-c2nc(SCCC(C)C)nc(NNC(=O)c3ccncc3)c2C#N)cc(OC)c1OC`, for which the growth was 77.7%.
As for `CNc1sc(S(=O)(=O)NC)nc1S(=O)(=O)c1ccc(C)cc1`, the growth was 86.3%.
As to `Clc1ccc2c(c1)-c1ccccc1C1=NCCN12`, the growth was 7.52% (active).
Take `CCc1ccc(C(=Nc2ccc(N(C)C(=O)CN3CCN(C)CC3)cc2)c2c(O)[nH]c3ccc(C(=O)OC)cc23)cc1`: the growth is -75.6% (active).
Take `Cc1c(Cl)cccc1NCN1C(=O)c2ccccc2C1=O`: the growth is 98.4%.
`CCC(=O)Nc1cc2c(cc1Cl)-c1ccccc1C2`: the growth is 97.9%.
As for `COc1ccc2sc3c(NCCCN)nc4ccccc4c3c(=O)c2c1`, the growth is 48.6%.
In the case of `CCCCCCCCCCCCNc1ncnc2[nH]ncc12`, the growth is 55.7%.
In the case of `C#Cc1ccc(-n2c(/C=C/c3ccc4ccccc4c3)nc3ncccc3c2=O)cc1`, the growth is -16.1% (active).
`Cn1c2ccc(Br)cc2c2c3c(c4c5ccccc5[nH]c4c21)C(=O)N(O)C3=O`: the growth is -52.5% (active).
The same measure for `CCOC(=O)C#Cc1c(C(=O)OCC)nnn1Cc1ccc(C(F)(F)F)cc1`: -25.7% (active); for `COc1ccc(OC)c(NC(=O)c2cc3oc4ccccc4c3cc2O)c1`: 96.9%.
The same measure for `CNC(=O)c1cc(Oc2ccc(NC(=O)Nc3ccc(Cl)c(OC4CCCCC4)c3)c(F)c2)ccn1`: 15.5%; for `CCNCCOc1ccc(/C(=C(/CC)c2ccc(Cl)cc2)c2ccc(OCCCN(C)C)cc2)cc1`: -87% (active); for `CC(c1cc(Cl)ccc1O)c1cc(Cl)ccc1O`: 6.87% (active).
Consider `O=C(CC(=O)C(F)(F)C(F)(F)C(F)(F)F)c1cc2ccccc2o1`, for which the growth is 112%.
Turning to `N#CC1=C(N)OC2=C(C(=O)CCC2)C1c1ccco1` (stereo not given), the growth is 115%.
As for `CCCCCCCCCCCCCCCCCC(=O)NCCNC(=O)CCCCCCCCCCCCCCCCC`, the growth was 102%.
The same measure for `CCCCCCC[C@@H](O)CC(=O)N[C@H](CCCCN)C(=O)N[C@H](Cc1c[nH]c2ccccc12)C(=O)NC(CCCCN)C(=O)N[C@H](CC(C)C)C(=O)N[C@H](Cc1ccccc1)C(=O)N[C@H](CCCCN)C(=O)N[C@H](CCCCN)C(=O)N[C@H](CC(C)C)C(=O)N1CCCC1C(=O)N[C@H](CCCCN)C(=O)N[C@H](Cc1ccccc1)C(=O)N[C@H](CC(C)C)C(=O)N[C@H](Cc1c[nH]cn1)C(=O)N[C@H](CC(C)C)C(=O)N[C@H](C)C(=O)N[C@H](CCCCN)C(=O)N[C@H](CCCCN)C(=O)N[C@H](Cc1ccccc1)C(=O)O` (stereo not given in full): -58.2% (active).
The same measure for `CC(=O)O[C@H]1CC[C@]2(C)C3=C(C(=O)C[C@H]2C1(C)C)[C@]1(C)CC[C@H]([C@H](C)CCC(=O)O)[C@@]1(C)CC3=O`: 113%.
Take `CNC(C)=O`: the growth was 102%.
Consider `COc1cc2oc3cc(C)oc(=O)c3c2cc1OC`, for which the growth was 91%.
The same measure for `N#CC1c2ccccc2-c2ccccc2N1C(=O)c1ccccc1` (stereo not given): 32.9%; for `Nc1nc(SC/C=C/CCl)c2[nH]cnc2n1`: 103% and 127%; for `O=C1Nc2ccc(Cl)cc2/C1=C\c1c(-c2ccc(F)cc2)nc2ccccn12`: -13.6% (active).
With `COc1ccc(C2C3=C(COC3=O)N(CCO)c3cc4c(cc32)CCC4)cc1` (stereo not given), the growth was 7.26% (active).
Take `N#Cc1cc2[nH]c3ccc(OC(F)(F)F)cc3c2oc1=O`: the growth is 95.2%.
In the case of `CCCCCN1C=C/C(=C\C(=O)N(C)c2ccc(Oc3ccccc3)cc2)c2ccccc21`, the growth was 22.3%.

Source of the values: PubChem BioAssay (NCI).
